High-throughput results (PubChem BioAssay)
PfG6PD inh = PfG6PD (Plasmodium falciparum) enzyme inhibition; PfGluPho enzyme, NADPH resazurin-diaphorase fluorescence; inhibition, % at 20 µM; hit rate 0.78% among 350,000;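 active means inhibition reaching at least a set limit at 20 µM in the primary screen, cut at about 59% in these data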
PfM18AAP inh = PfM18AAP enzyme inhibition; recombinant PfM18AAP, H-Glu-NHMec fluorogenic cleavage; inhibition, % at 7.35 µM; hit rate 1.2% among 290,000; AID 1822;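 active means inhibition above the campaign mean inhibition over all tested compounds plus 3 SD, cut at about 28% in these data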
ALR inh = inhibitors of human sulfhydryl oxidase ALR | P55789 | purified ALR, DTT oxidation, H2O2 HRP-luminol luminescence | inhibition, % (concentration not given with the values) | hit rate 3.8% among 290,000 | AID 485317;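 active means mean replicate inhibition above about 79%, with every replicate also reaching it, limit read from the data; inconclusive means only one of the two criteria met; inactive means mean below limit and not every replicate reaching it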
Target sequence (P55789 whole entry, looked up): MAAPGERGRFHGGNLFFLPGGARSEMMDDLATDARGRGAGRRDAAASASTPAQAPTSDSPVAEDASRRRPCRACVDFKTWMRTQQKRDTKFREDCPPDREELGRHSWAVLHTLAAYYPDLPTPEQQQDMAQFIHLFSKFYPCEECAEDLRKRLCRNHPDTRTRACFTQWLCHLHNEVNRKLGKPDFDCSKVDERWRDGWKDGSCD
PHOSPHO1 inh = PHOSPHO1 (human) inhibition. hit rate 1.1% among 290,000. recombinant PHOSPHO1, absorbance phosphatase assay. inhibition, % at 13.3 µM. Q8TCT1; in the data active means inhibition above about 60%
Target sequence (Q8TCT1 whole entry, looked up): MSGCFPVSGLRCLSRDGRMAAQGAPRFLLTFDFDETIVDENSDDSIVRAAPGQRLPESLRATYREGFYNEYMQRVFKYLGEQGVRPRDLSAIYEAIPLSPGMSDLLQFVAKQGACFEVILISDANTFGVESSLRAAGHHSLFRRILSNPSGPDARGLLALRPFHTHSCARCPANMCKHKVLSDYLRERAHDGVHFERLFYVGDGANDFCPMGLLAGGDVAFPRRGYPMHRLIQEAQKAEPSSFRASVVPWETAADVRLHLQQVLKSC
H9c2 protect = myocardial damage modulation in H9c2 cells | H9c2 cardiomyocytes, H2O2 injury protection, ATPLite, 2 h | hit rate 0.63% among 360,000 | protection from H2O2 cell death, % at 20 µM;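 active means compounds giving at least 50% protection of heart cells from peroxide-induced death in the single-dose screen, raw or plate-pattern-corrected value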
Hits are given with their value; 0 = inactive; ? = inconclusive; - = not tested or not shown. Only some compounds are listed: those with a hit (about 5.6% of all), similar ones and a draw of the others.

SMILES	PfG6PD inh	PfM18AAP inh	ALR inh	PHOSPHO1 inh	H9c2 protect
NC(=Nc1ccc(N)cc1)C(N)=Nc1ccc(N)cc1	0	0	99.2	0	0
COc1cc(/C=C2\SC(=O)NC2=O)ccc1Oc1ccc([N+](=O)[O-])cc1[N+](=O)[O-]	0	0	98	0	0
Cc1ccc(CNC(=O)Nc2ccc(F)cc2F)n1C	0	30.3	0	0	0
c1ccc(-c2cc(N3CCCCCC3)n[nH]2)cc1	0	0	98	0	0
COc1ccc(S(=O)(=O)N2CCOCC2)cc1C(=O)N(C)Cc1ccco1	0	-	0	-	0
Cc1nn(-c2nnc(C)c(=O)[nH]2)c(C)c1SCC(=O)Nc1ccc(C(C)C)cc1	0	0	97.6	61.9	0
CC(C)CC1NC(C(=O)O)Cc2c1[nH]c1ccccc21 (stereo unspecified)	0	0	0	-	0
O=C(c1ccccc1)c1ccccc1C(=O)N1CCOCC1	0	0	0	0	0
Nc1ccc(-c2n[nH]c(=O)c3ccccc23)cc1N	0	0	0	0	80
Cc1cc(C)n(-c2ccc(C(=O)OCC(=O)Nc3ccccc3F)cc2)n1	0	-	0	-	0
Cc1nc(NC(C)c2ccccc2)c2c3c(sc2n1)CCC3 (stereo unspecified)	0	0	0	0	0
COc1ccc(NC(=S)NCCc2ccccc2)c(C)c1	0	0	0	0	0
O=C(N/N=C/c1ccc(O)cc1)c1csc2c1CCCC2	0	0	99	0	0
Cc1ccccc1CSCC(=O)NC(=O)NCc1ccco1	0	0	0	0	0
CC1(C(=O)NS(=O)(=O)c2ccc(C#N)cc2)CCN1C(=O)c1ccccc1CCc1ccccc1 (stereo unspecified)	-	-	-	-	0
COc1ccc(OC)c(C2=NOC(C(=O)NCc3cccs3)C2)c1 (stereo unspecified)	0	0	0	0	0
C=CCn1c(C)cc(C(=O)CSc2ccc(NC(C)=O)cc2)c1C	0	0	98	0	0
Cc1ccc(S(=O)(=O)N2Cc3ccccc3CC2C(=O)N(C)C)cc1 (stereo unspecified)	0	-	-	-	0
O=C(C1CCCN1S(=O)(=O)c1ccc(Cl)cc1)N1CCCCC1 (stereo unspecified)	0	0	0	0	0
O=C(CSc1ccc(Cl)cc1)Nc1ccc(NC(=O)c2ccco2)cc1	0	0	100	0	0
COc1ccc(-c2noc(CSc3nc(N)c(-c4ccccc4)c(=O)[nH]3)n2)cc1OC	0	0	99.5	0	0
O=C(Nc1cc([N+](=O)[O-])ccc1O)c1ccc2c(c1)C(=O)N(Cc1ccco1)C2=O	0	0	98	0	0
CS(=O)(=O)C1=NSC2=NC(=O)/C(=C\c3ccc(-c4ccccc4)o3)C(=N)N21	-	0	97	0	-
Cc1ccc(Sc2ncnc3onc(C)c23)cc1	0	0	99.2	0	0
O=C(O)c1cccc(-n2c(/C=C/c3ccccc3)nc3ccccc3c2=O)c1	0	0	78.2	0	0
SMILES	PfG6PD inh	PfM18AAP inh	ALR inh	PHOSPHO1 inh	H9c2 protect
Cc1cc(C(=O)N/N=C/c2c(CO)cnc(C)c2O)c2ccccc2n1	0	0	0	0	55.3
O=C(NCc1cccnc1)c1cc(C2CCCCN2S(=O)(=O)c2ccc(F)cc2F)on1 (stereo unspecified)	-	-	-	-	0
COC(=O)Cc1nc(Nc2ccccc2)sc1C	0	0	99	0	0
C/C(=N\NC(=O)Cc1c(C)[nH][nH]c1=O)c1ccc(Cl)c(Cl)c1	0	0	0	0	0
C=CCn1c(C)cc(C(=O)CSc2nnc(Cc3ccccc3)o2)c1C	0	0	-	88	0
CCOc1cccc(-c2cc(C(=O)NN)[nH]n2)c1	0	0	78.6	0	0
COc1ccc(N2CCN(c3nc4ccccn4c(=O)c3C=O)CC2)cc1	0	0	?	0	0
Cc1ccc(NC(=O)CN2CCCC2c2cccn2C)c(Br)c1 (stereo unspecified)	0	-	0	-	0
Cc1cc2c(cc1C)C(c1ccccc1OC(C)C)CC(=O)N2 (stereo unspecified)	0	0	0	0	0
COc1ccc(Nc2ccccc2N)cc1	0	0	98	0	0
CCC(CCC(=O)NNC(=O)Cc1ccc([N+](=O)[O-])cc1)C(=O)O (stereo unspecified)	0	0	0	0	0
CCOC(=O)COc1cccc2c(=O)n(CC(=O)N3CCCc4ccccc43)ccc12	0	0	97.2	0	0
O=C(NCCc1ccc(Cl)cc1)C(=O)Nc1cc2c3c(c1)CC(=O)N3CCC2	0	-	0	-	0
Cc1cc(CN(C)C(=O)C2CCC(=O)N(CCc3cccc(F)c3)C2)on1 (stereo unspecified)	0	0	0	0	0
CCOC(=O)C1=C(CSc2nc(C)ccc2C#N)OC(N)=C(C#N)C1c1cccc(OC)c1OC (stereo unspecified)	0	0	0	76	0
CCOC(=O)c1nnn2c1nc(SCC(C)=O)c1ccccc12	0	0	88	0	0
COc1ccccc1OCC(=O)N/N=C/c1cccc2cccnc12	0	0	0	0	65
CC(C)Cn1c(-c2ccc(F)cc2)n[nH]c1=S	0	0	0	0	0
COc1ccc(/C=C(\C#N)C(=O)c2c(C)[nH]c3ccccc23)cc1OC	0	0	0	0	54
O=C(NCc1ccccn1)c1c(-c2ccccc2)sc2ccccc12	0	-	0	-	0
O=C(CNS(=O)(=O)c1ccc(Br)cc1Cl)OCC(=O)N1CCCC1=O	0	-	0	-	0
Cc1ccc(-c2n[nH]c(=O)c3ccccc23)cc1N	0	0	0	0	68
CCOc1ccc2[nH]c(=O)c(CN(Cc3cccs3)C(CC)c3nnnn3C(C)(C)CC)cc2c1 (stereo unspecified)	0	0	-	0	67
O=C(O)c1cc(NCc2ccccc2C(F)(F)F)ccc1N1CCOCC1	0	0	0	0	0
COc1cc(C(=S)N2CCC(C(N)=O)CC2)ccc1O	0	0	0	0	0
SMILES	PfG6PD inh	PfM18AAP inh	ALR inh	PHOSPHO1 inh	H9c2 protect
Cc1ccc2nc(-c3cccc(S(=O)(=O)N(C)C)c3)cn2c1	0	0	99	0	0
COc1ccc(C(=S)NC2CCCCC2)cc1	0	0	0	88	0
CC(c1ccccc1)N1C(=O)c2ccc(C(=O)Nc3ccccc3C(=O)O)cc2C1=O (stereo unspecified)	0	0	98	0	0
O=C(c1ccc(CS(=O)(=O)c2ccc(Br)cc2)o1)N1CCCC1	0	0	96	0	0
CN1CCN(C(=O)c2cccc(NS(=O)(=O)c3ccc(Br)cc3)c2)CC1	0	-	-	-	0
CSc1nc(O)c(C(c2ccc(C)cc2)c2c(O)nc(SC)[nH]c2=O)c(=O)[nH]1	0	0	89	0	0
COc1ccc(N(C)C(=S)Nc2ccc3nc(C)c(C)nc3c2)cc1	0	0	98	0	0
CCOC(=O)CSC1=C(C#N)C(c2ccc(C)cc2)C2=C(CCCC2=O)N1 (stereo unspecified)	0	0	0	92.1	0
